Where “and” joins values, the source holds several entries; their conditions need not be identical. Equal values may be shown once. About 2,100 (0.95%) of roughly 220,000 compounds were called active.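 Rule for the calls: active = compounds that cut the binding signal by more than half at the single screening dose; inactive = the rest.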 Many of the other results were omitted from the sample, so actives are more common in it than they were. The source holds several records for some structures; these can differ, active in one and inactive in another.
Each compound was assayed against Induced myeloid leukemia cell differentiation protein Mcl-1 (Homo sapiens) (UniProt Q07820) (assay: disruptors of Mcl-1 and Bid BH3 peptide – biochemical, TR-FRET, 1536-well, primary screen (AID 1021;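 note: His-tagged Mcl-1 with europium anti-His antibody binding Bid BH3 peptide; 0% = Mcl-1 plus peptide wells and 100% = peptide-only wells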)). Details: TR-FRET Mcl-1/Bid-Dy647 peptide binding, at 21.7 µM, stronger effect = higher value.
Induced myeloid leukemia cell differentiation protein Mcl-1 (Homo sapiens), sequence (Q07820 whole entry, looked up): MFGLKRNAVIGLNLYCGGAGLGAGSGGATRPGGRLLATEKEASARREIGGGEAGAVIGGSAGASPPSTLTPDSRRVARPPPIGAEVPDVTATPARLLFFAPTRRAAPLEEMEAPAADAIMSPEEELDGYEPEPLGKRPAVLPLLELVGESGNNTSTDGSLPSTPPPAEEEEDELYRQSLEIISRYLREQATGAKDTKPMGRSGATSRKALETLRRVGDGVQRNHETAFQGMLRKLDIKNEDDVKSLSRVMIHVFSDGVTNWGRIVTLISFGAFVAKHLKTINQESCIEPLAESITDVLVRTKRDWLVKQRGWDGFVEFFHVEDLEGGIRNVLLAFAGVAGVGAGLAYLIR

| SMILES | inhibition |
| --- | --- |
| CCOc1cc2c(cc1OCC)C(C(=O)O)C(c1ccc(OC)c(O)c1)N(C)C2=O (stereo unspecified) | -21.7% (inactive) |
| Cc1nn(Cc2ccccc2)c2c1C(c1ccccc1)C(C#N)=C(N)O2 (stereo unspecified) | -17.5% (inactive) |
| O=C1NNC(c2ccccc2)=N/C1=C\c1ccc(Cl)cc1 | -13.5% (inactive) |
| CCc1cc2c(SCC(=O)Nc3ncc(Cl)c(C)c3Cl)ncnc2s1 | -33.7% (inactive) |
| CC(C)CC(=O)NC(=S)NNC(=O)c1cccc([N+](=O)[O-])c1 | -73.3% (inactive) |
| COc1cc(/C=N/NC(=O)CCc2n[nH]c(=O)[nH]c2=O)ccc1O | -25.6% (inactive) |
| O=C(N/N=C/c1ccc([N+](=O)[O-])o1)c1cn(-c2ccccc2)nc1-c1ccc(F)cc1 | 25.7% (inactive) |
| Cn1nc(C(F)(F)F)c(-c2ccc(F)cc2)c1NC(=O)CSCC(=O)O | -12.6% (inactive) |
| CS(=O)(=O)c1ccc2nc(NC(=O)c3ccc(N4CCCC4=O)cc3)sc2c1 | -53.4% (inactive) |
| COc1ccccc1C1CCN(c2ccc([N+](=O)[O-])cn2)CC1 | -13.5% (inactive) |
| COc1ccc(CN2CCCC(C(=O)c3ccc(Cl)cc3)C2)cc1Cn1cncn1 (stereo unspecified) | -25.6% (inactive) |
| CNS(=O)(=O)c1ccc(N2CCCC2=O)c([N+](=O)[O-])c1 | -4.05% (inactive) |
| COc1ccc(CCN(C)C(=O)C2CCCN(Cc3ccc(OC)c(OC)c3)C2)cc1OC (stereo unspecified) | -22.7% (inactive) and 54.1% (active) |
| COC(=O)N(NC(=O)C(O)(C(C)C)C(C)C)c1ccccc1 | -9.27% (inactive) |
| COC(=O)N/N=C/c1ccc(-c2ccc(Cl)c(Cl)c2)o1 | 15.5% (inactive) |
| COc1ccc(NC(=O)CCN2C(=O)/C(=C/c3ccc4c(c3)OCO4)SC2=S)cc1 | -17% (inactive) |
| Cc1ccc(NNC(=O)C2CCC2)cc1C | -13% (inactive) |
| CC(O)CNCCOc1cccc(Oc2ccccc2)c1 (stereo unspecified) | -8.32% (inactive) |
| Nc1nnn(CC(=O)N/N=C/c2ccccc2)n1 | -50.3% (inactive) |
| CC(NC(=O)COC(=O)c1ccc2c(c1)OCO2)c1ccccc1 (stereo unspecified) | -4.79% (inactive) |
| CN(C)/C=C(/C(=O)c1ccccc1Cl)S(C)(=O)=O | -0.7% (inactive) |
| COC(=O)C1=C(N)Oc2cc(C)[nH]c(=O)c2C1c1ccc(Cl)cc1 (stereo unspecified) | -43.4% (inactive) |
| CC(C)n1c(=O)[nH]c2cc(C(=O)Nc3ccccc3)ccc21 | -10.9% (inactive) |
| CCC(=O)Nc1cccc(C2=NOC3(C2)C[C@@H](C(N)=O)N(C(=O)c2cc([N+](=O)[O-])cc([N+](=O)[O-])c2C)C3)c1 (stereo partly specified) | -35.2% (inactive) |

| SMILES | inhibition |
| --- | --- |
| CCC(=O)/C=C1\Sc2ccccc2N1CC | -12.9% (inactive) |
| c1ccc2sc(NN=C3CCCC3)nc2c1 | -7.33% (inactive) |
| Cc1ccc(S(=O)(=O)c2ccc(Cl)cc2)cc1S(=O)(=O)NC(C(=O)O)C(C)C (stereo unspecified) | 4.83% (inactive) |
| COc1ccc2[nH]c3c(=O)n(Cc4ccco4)cnc3c2c1 | 72.9% (active) |
| CCc1ccccc1NC(=O)CSc1nnc(-c2ccncc2)o1 | -14.6% (inactive) |
| COc1cc(CNC2CCCCC2)c(Br)cc1OC1CCCC1 | -29.9% (inactive) |
| O=C(COC(=O)Cn1cnc2ccccc2c1=O)NCc1ccccc1Cl | 8.62% (inactive) |
| O=C(O)c1ccc(/C=N/Nc2nc(N3CCCCC3)nc(N3CCCCC3)n2)cc1 | 5.5% (inactive) |
| COc1ccc(C(=O)Nc2cccnc2)cc1C(=O)Nc1cccnc1 | 14.7% (inactive) |
| O=C(Cn1c[n+](CC(=O)c2ccc([N+](=O)[O-])cc2)cn1)c1ccc([N+](=O)[O-])cc1 | -21.7% (inactive) and -16.6% (inactive) |
| Cc1ccccc1CCN(CC(=O)NC1CCCCC1)C(=O)c1csnn1 | -16.2% (inactive) |
| CN(C)/C(CN1CCCCC1)=C1\N=C(c2ccccc2)OC1=O | 65.5% (active) |
| O=C(N/N=C/c1ccc([N+](=O)[O-])o1)c1cccc(S(=O)(=O)N2CCOCC2)c1 | -61.1% (inactive) |
| O=C(Nc1ccc2oc(-c3ccccc3F)nc2c1)c1ccco1 | -18.3% (inactive) |
| COC(=O)c1cc(=O)n(-c2c(Cl)cc(C(F)(F)F)cc2Cl)[nH]1 | -6.09% (inactive) |
| O=C(O)CCc1cccnc1 | -29.9% (inactive) |
| CCOc1ccc(N=C2NC(=O)S/C2=C\c2ccc(O)cc2)cc1 | 85.2% (active) |
| CCn1c(SCC(=O)NCc2ccco2)nnc1-c1ccc(N)cc1 | 75.2% (active) |
| O=C(CCCl)Nc1ccc(S(=O)(=O)NCc2ccco2)cc1 | -69.5% (inactive) |
| O=[N+]([O-])c1cc(Br)c(O)c(/C=N/Nc2nc3ccccc3s2)c1 | 85.8% (active) |
| COc1ccc2nc(Nc3nc4cc5c(cc4s3)OCCO5)sc2c1 | -62.6% (inactive) |
| CCCCN1CCNC1=S | -29.5% (inactive) |
| COCCCNCC(=O)Nc1sc(C)c(C)c1C(=O)OC | 63.5% (active) |
| N=C1/C(=C/c2cccn2-c2cccc([N+](=O)[O-])c2)C(=O)N=C2SC=CN12 | 71.5% (active) |

| SMILES | inhibition |
| --- | --- |
| O=[N+]([O-])c1cccc(-c2nnc3c4ccccc4c4ccccc4n23)c1 | 52.9% (active) |
| Oc1ccc(-c2nncn2-c2ccccc2)cc1 | -19.8% (inactive) |
| CCCCCOc1ccc(CSC2=NCCN2)cc1[N+](=O)[O-] | -26.2% (inactive) |
| CCOc1cc(C(=S)N2CCOCC2)ccc1O | 74.5% (active) |
| O=C(CN1CCCC1)N1CCN(c2ccccc2)CC1 | -53.9% (inactive) |
| O=[N+]([O-])c1ccc(N/N=C/c2ccccc2)cc1 | -8.01% (inactive) |
| COc1cc(C(=S)N2CCOCC2)ccc1O | -30.2% (inactive) |
| CCS(=O)(=O)c1ccc(C(=O)NC)c(Cl)c1Cl | -26.1% (inactive) |
| CCOC(=O)Nc1ccc(NC(=O)OCC)cc1 | -26.4% (inactive) |
| COc1cccc(C(=O)Nc2cccnc2)c1OC | -18.8% (inactive) |
| CCOC(=O)/C(C#N)=C/c1cn(CCC(=O)O)nc1-c1ccc(Br)cc1 | 39.2% (inactive) |
| O=C(O)C(NS(=O)(=O)c1cccc2nsnc12)c1ccccc1 (stereo unspecified) | -3.92% (inactive) |
| Cc1cccc(OCc2ccc(C(=O)Nc3ccc(F)cc3)cc2)c1 | 11% (inactive) |
| O=S(=O)(c1cccc(-c2nnc(SC(F)F)n2-c2ccccc2)c1)N1CCCCC1 | 91.8% (active) |
| CCCCCCCCCCCCC(NC(C)=O)(C(=O)OCC)C(=O)OCC | 1.76% (inactive) |
| S=C(NNC(=S)NC1CC2C=CC1C2)NC1CC2C=CC1C2 (stereo unspecified) | -96.2% (inactive) |
| COc1ccc(-c2csc3ncnc(Oc4ccc5c(C)cc(=O)oc5c4)c23)cc1 | 63.3% (active) |
| O=S(=O)(/N=C(/Nc1ccccn1)c1ccccc1)c1ccc(Cl)cc1 | -22.6% (inactive) |
| Cc1nn(-c2ccccc2)c2c1C(c1ccc(F)cc1)C(C#N)=C(N)O2 (stereo unspecified) | -9.94% (inactive) |
| O=C(NC1CC1)c1ccc2c(c1)NC(=O)c1ccccc1S2 | -30.3% (inactive) |
| COc1ccc(-n2c(C)nc3c(cnn3-c3ccccc3)c2=O)cc1 | -3.33% (inactive) |
| O=c1cc(CCl)nc2scc(-c3ccccc3)n12 | -18.4% (inactive) |
| Cn1c(=O)n(C)c2cc(C(=O)Nc3ccc4c(c3)OCO4)ccc21 | -32.5% (inactive) |
| CN(C)C(=O)c1nc2ccc(Cl)cn2c1CNCc1cccc(OC(F)(F)F)c1 | -1.45% (inactive) |

| SMILES | inhibition |
| --- | --- |
| Cc1cc(C)n(CC(C)NCc2c(C(=O)N3CCOCC3)nc3c(C)cccn23)n1 (stereo unspecified) | -17.6% (inactive) |
| CC(OC(=O)c1ccc(NS(=O)(=O)c2ccc3[nH]c(=O)[nH]c3c2)cc1)C(=O)Nc1cccc(Cl)c1Cl (stereo unspecified) | -92.2% (inactive) |
| COc1ccc(N2CCN(C(=O)COc3ccc4c(C)cc(=O)oc4c3)CC2)cc1 | -16.1% (inactive) |
| Cc1ccc(S(=O)(=O)/N=S(\C)C(C)C)cc1 (stereo unspecified) | 89.4% (active) |
| O=c1c2ccccc2nc(CSc2nnnn2-c2ccccc2)n1-c1ccccc1 | 67% (active) |
| CCOC(=O)c1cn(CC)c2cc(F)c(F)cc2c1=O | -8.08% (inactive) |
| CCc1cc2cc(OC)ccc2nc1SCC(=O)Nc1cc(OC)c(OC)cc1C(=O)O | -3.27% (inactive) |
| Cc1ccccc1CN(c1ccc(C(=O)NCC2CCCO2)cc1)S(C)(=O)=O (stereo unspecified) | -0.03% (inactive) |
| Oc1c(Cl)cc(Cl)c(Cl)c1Cc1c(O)c(Cl)cc(Cl)c1Cl | 100% (active) |
| CC1CN(S(=O)(=O)c2ccccc2)C(C)CN1S(=O)(=O)c1ccccc1 (stereo unspecified) | -4.73% (inactive) |
| COC(=O)CN1C(C)=Nc2ccc(Br)cc2C1c1ccccc1 (stereo unspecified) | 67.2% (active) |
| COc1ccc(C(=O)COC(=O)COc2ccc(C)c(C)c2)cc1 | 11.1% (inactive) |
| NS(=O)(=O)c1cccc(NC(=O)COC(=O)/C=C/c2ccco2)c1 | -10.4% (inactive) |
| C#CCOCCOCCOCCNc1nc(N2CCN(C(=O)[C@H](CCC(=O)O)n3cc(C(N)CO)nn3)CC2)nc(N2CCN(C(=O)[C@H](Cc3ccc(O)cc3)n3cc(C(N)[C@H](C)CC)nn3)CC2)n1 (stereo partly specified) | 62.7% (active) |
| CSc1nc(C)cc(SC(C(C)=O)C(=O)Nc2ccccc2)n1 (stereo unspecified) | -18.3% (inactive) |
| COc1cc(OC)nc(N/N=C(\c2ccccc2)c2ccncc2)n1 | 1.66% (inactive) |
| Cc1nc2nc[nH]n2c(=O)c1C/C=C/c1ccccc1 | -22.4% (inactive) |
| CCc1cc2c(N3CCN(c4nnc(CC)s4)CC3)ncnc2s1 | 56.7% (active) |
| O=C(O)CC1S/C(=N\N=C/c2ccccc2O)N(c2ccc(O)cc2)C1=O (stereo unspecified) | -24.9% (inactive) |
| FC(F)(F)c1cccc(N/N=C/c2ccccc2)c1 | 93.7% (active) |
| CC1(C)CC(=O)C(C=NCCN2CCN(C(=S)Nc3cccc(Cl)c3)CC2)=C(O)C1 | -49.6% (inactive) |
| Cc1nccc(-c2ccc(-n3c(C)ccc3C)cc2)n1 | 6.3% (inactive) |
| O=C(Nc1cccnc1)c1cc2cc(Br)ccc2oc1=O | 59.5% (active) |
| Cc1ccc(-c2noc(CSc3nnnn3-c3ccccc3)n2)cc1 | 0.82% (inactive) |
